Shown are actives, neighbours in structure and some others; about 7.3% of the full set was active somewhere.
SMN2 splice up: qHTS Assay for Enhancers of SMN2 Splice Variant Expression; 2.8% of 210,000 active; Potency, µM (doses to about 46.1 µM), for inactives: top-dose activity change, positive = activation, hits mostly activators; HEK293 SMN2-luciferase splicing reporter, luminescence, 30-36 h; note: % of control where 0% means no effect; nearly all actives have a fitted effect of over 55% in size
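HEK293 cells carry an SMN2 minigene-luciferase reporter in which exon 7 inclusion puts luciferase in frame. Cells were seeded at 2000 cells/well, attached for 10-12 hours, then exposed to compounds for 30-36 hours at 37C before ONE-Glo luminescence.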
FLuc modulator: qHTS profiling assay for firefly luciferase inhibitor/activator using purifed enzyme and Km concentrations of substrates (counterscreen for miR-21 project). purified FLuc, Km substrates, luminescence inhibition. Potency, µM (doses to about 57.5 µM), inactives show top-dose activity change, negative = inhibition, actives largely listed as inhibitors. 6.9% of 360,000 active;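 note: plate controls were vehicle for no effect and reference inhibitor for full effect; nearly all actives have a fitted effect of over 55% in size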
Target sequence (P08659 whole entry, looked up): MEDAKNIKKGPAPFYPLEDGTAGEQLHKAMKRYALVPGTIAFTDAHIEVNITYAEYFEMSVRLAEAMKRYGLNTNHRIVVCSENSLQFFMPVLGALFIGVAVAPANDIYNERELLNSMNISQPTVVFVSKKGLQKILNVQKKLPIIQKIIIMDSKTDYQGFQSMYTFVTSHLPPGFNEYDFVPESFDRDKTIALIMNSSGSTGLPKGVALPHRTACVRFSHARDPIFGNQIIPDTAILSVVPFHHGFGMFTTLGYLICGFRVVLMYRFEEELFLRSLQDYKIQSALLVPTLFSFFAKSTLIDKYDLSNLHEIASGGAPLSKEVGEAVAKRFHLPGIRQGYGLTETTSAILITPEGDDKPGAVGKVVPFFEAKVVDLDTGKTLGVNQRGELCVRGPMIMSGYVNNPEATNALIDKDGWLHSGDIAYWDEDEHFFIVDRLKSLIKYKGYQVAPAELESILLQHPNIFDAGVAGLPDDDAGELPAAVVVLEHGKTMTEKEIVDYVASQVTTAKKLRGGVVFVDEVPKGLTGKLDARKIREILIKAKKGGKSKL
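Purified P. pyralis luciferase (10nM final) with 10uM D-luciferin and 10uM ATP (Km levels) in 50mM Tris acetate pH 7.5, 10mM Mg acetate, 0.01% Tween-20, 0.05% BSA; qHTS 6-point titration, ~60 µM downward; luminescence read.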
ELG1 genotoxic: qHTS screen for small molecules that induce genotoxicity in human embryonic kidney (HEK293T) cells expressing luciferase-tagged ELG1 | 1.3% of 330,000 active | Potency, µM (doses to about 46 µM), for the others: at the highest dose activity change, positive = activation, usual class: activators | HEK293T ELG1-luciferase reporter, luminescence, 16 h; note: % of control where 0% means no effect; nearly all actives have a fitted effect of over 60% in size
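HEK293T cells expressing luciferase-tagged ELG1 were treated with compound or DMSO for 16 hr at 37°C. Luciferase activity was then read after 30 min with ONE-Glo at room temperature; rising signal flags genetic stress.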
p53 reactivation: qHTS assay for re-activators of p53 using a Luc reporter; H1299 p53-A138V BP100-luciferase reporter, luminescence, 24 h; Potency, µM (titrated, usually from 92.2 µM), without a hit: top-dose activity change, positive = activation, hits mostly activators; 0.063% of 320,000 active; note: % of control where 0% means no effect; nearly all actives have a fitted effect of over 45% in size
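p53-null H1299 cells stably carrying temperature-sensitive p53-A138V and a BP100-luciferase reporter were pinned with compounds (4-point, 1:5 series) and held 24 hrs at 37 deg C. Luminescence was read 10 min after detection reagent.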
Rab9 promoter act: qHTS Assay for Rab9 Promoter Activators; Huh7 Rab9 promoter-luciferase reporter, luminescence, 24 h; Potency, µM (highest dose often 9.22 µM), without a hit: at the highest dose activation, negative = inhibition, usual class: activators; 2.8% of 320,000 active; note: % of control where 0% means no effect; nearly all actives have a fitted effect of over 60% in size
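Luminescence read-out: Huh7 cells stably expressing Rab9-luciferase, treated 24 h with compound at 37 °C, then lysed with luciferase reagent for 10 min at ambient before reading.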
NPC1 prom act: qHTS Assay for NPC1 Promoter Activators. 2.4% of 320,000 active. Huh7 NPC1 promoter luciferase reporter, 24 h. Potency, µM (series often up to 9.22 µM), for the others: at the highest dose activation, most hits filed as activators; note: % of control where 0% means no effect; nearly all actives have a fitted effect of over 60% in size
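Huh7 cells stably carrying NPC1 promoter–luciferase, plated in Opti-MEM with 10% FBS for 2 h, were exposed to compound in DMSO for 24 h at 37 °C; luciferase reagent was added for 10 min and luminescence read.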
* = called active by the depositor; u = inconclusive; x = no result shown; [ ] = remark or other dose. Calls come from the whole dose curve; as a rule, active = well fitted curve in the direction sought with a large enough effect; inconclusive = small, poorly fitted or top-dose-only effect, or another doubt; inactive = no such curve, though single readings can be large; an effect the other way counts as inactive or inconclusive. Potency is the fitted concentration of half-maximal effect.

SMILES | SMN2 splice up | FLuc modulator | ELG1 genotoxic | p53 reactivation | Rab9 promoter act | NPC1 prom act
Cc1cc(C(=O)CSc2n[nH]c(N)n2)c(C)n1-c1cccc(F)c1 | u | 23.9µM* | u | 21.9% | u | 28.4%
COc1ccccc1C(=O)NCC(=O)Nc1ccc2c(c1)OCO2 | x | -9.5% | -0.3% | -0.8% | 14.8% | -0.1%
O=c1[nH]c(=S)n(-c2cccc(Cl)c2)c(O)c1/C=N/N1CCOCC1 | x | -2.3% | -0.8% | 3.4% | 10.7% | 0.6%
O=C(/C=C/c1ccccc1[N+](=O)[O-])NCCCN1CCCC1=O | x | -3.2% | 15.4% | u | 22.2% | -4.3%
CC1=C(c2ccc(C)cc2)S(=O)(=O)NC1=NCCCN1CCN(c2ccccc2F)CC1 | x | -0.1% | x | x | x | x
O=C(NCCc1ccccc1)c1ccc(-c2ccc(F)cc2)o1 | 4.9% | 21.3µM* | -0.1% | 0.7% | 0.7% | -6.0%
CCCCNC(=O)c1cnc2sc(N3CCCCCC3)nn2c1=O | x | -1.2% | x | x | x | x
CCc1ccc(NC(=O)c2cccc(NC3=NC4CS(=O)(=O)CC4S3)c2)cc1 (stereo not drawn) | x | 13.5µM* | 9.0% | 10.9% | 8.3% | -0.4%
O=C(N/N=C/c1ccccc1O)c1ccncc1 | x | u | -9.2% | 17.1% | -36.3% | -32.5%
COc1ccccc1-c1cnn2c(NCc3ccccc3)cc(C)nc12 | x | 16.9µM* | 5.0% | 5.3% | 24.1% | 16.4%
CCOc1ccccc1N1CCN(C/C=C/c2ccc(N(C)C)cc2)CC1 | -25.2% | -0.5% | -1.2% | -0.7% | -0.2% | -2.9%
Cc1cc(C(=O)N/N=C/c2sccc2C)no1 | u | u | 10.6% | 30.0% | 9.3% | 6.2%
COc1cc(-c2noc(C)n2)cc(OC)c1OC | x | -1.9% | 1.8% | -4.3% | -1.9% | -3.1%
CN(C)c1ccc(/C=N/NC(=O)c2ccc(Cl)cc2)cc1 | -8.2% | u | 6.4% | 6.1% | -0.3% | 0.0%
COC(=O)c1cc(NC(=O)Nc2ccccc2)ccc1Cl | u | 15.1µM* | -2.9% | u | 18.8% | -0.4%
CCc1ccc(NC(=O)Nc2ccc3c(c2)CCC3)cc1 | x | -4.6% | u | 10.1% | u | u
Cc1ccc(C)c(-c2csc(N/N=C/c3ccco3)n2)c1 | -50.5% | -18.1% | -8.9% | 6.7% | -0.3% | 13.8%
O=C(Nc1nc2ccccc2s1)c1cccc(N2C(=O)CCC2=O)c1 | x | -0.5% | -7.4% | 1.9% | 4.5% | -5.3%
O=C(/C=C/c1ccco1)NCc1ccc2c(c1)OCO2 | 12.0% | u | 0.0% | -1.0% | -1.1% | 3.6%
CC(/C=C1\SC(=Nc2cccnc2)NC1=O)=C\c1ccccc1 | x | u | -7.3% | 13.0% | -15.1% | -26.0%
COc1ccccc1N(Cc1cc(=O)[nH]c2ccccc12)C(=O)C(C)C | x | 1.2% | 0.5% | 0.6% | -4.4% | -0.4%
c1ccc2c(c1)NC1(CCCC1)n1c-2nc2ccccc21 | 11.1% | 19µM* | 1.8% | u | 2.0% | 28.6%
O=C(N/N=C/c1ccc2nccnc2c1)c1ccccc1O | x | 0.269µM* | 2.8% | 12.0% | u | u
COC(=O)c1ccccc1NC(=O)c1ccc(-c2ccc(Br)cc2)o1 | 28.3% | -7.4% | 1.84µM* | 25.5% | 0.794µM* | 10.4%
COC(=O)[C@@H]1C[C@H]1[C@@H](NC(=O)c1ccc(Br)cc1)c1ccccc1 | -38.0% | x | x | x | x | x
SMILES | SMN2 splice up | FLuc modulator | ELG1 genotoxic | p53 reactivation | Rab9 promoter act | NPC1 prom act
O=C(N/N=C/c1c[nH]c2ccccc12)c1ccccc1Cl | x | u | -0.1% | 12.1% | -2.2%[1.84 µM] | 4.9%
c1ccc(-c2ncc(-c3ccn[nH]3)s2)cc1 | 2.82µM* | 3.38µM* | u | u | 0.562µM* | 1.41µM*
O=C(CSc1nnc(NC(=O)NC2CCCCC2)s1)Nc1ccccc1F | x | 3.01µM* | x | x | x | x
O=C(NCCCN1CCCC1=O)c1cc(-c2ccc(F)cc2)nc2ccccc12 | x | x | -5.4% | -1.3% | x | x
Cc1[nH]n(-c2ccccc2)c(=O)c1N=Nc1ccccc1C(=O)O | x | 16.9µM* | -15.9% | u | 16.6% | 17.9%
CC(C)OC(=O)[C@@H]1CC[C@H](C)[C@@H](CCCC=O)O1 | 3.6% | x | x | x | x | x
CN=Cc1nc(-c2ccccc2)oc1O | 11.2µM* | 16.9µM* | u | u | 2.51µM* | 3.55µM*
CC(C)Oc1ccc(C(=O)NCC(=O)OCC(=O)N(C)Cc2cccs2)cc1 | 10.5% | 15.1µM* | -0.8% | 0.7% | 0.5% | -9.0%
O=C(Nc1ccc(N2CCCCC2)cc1)c1cccnc1Cl | -5.7% | u | 20.6µM* | 16.9% | u | 21.7%
CC(C)(C)N/N=C1\CC(c2ccccc2)Oc2ccccc21 (stereo not drawn) | x | -1.1% | -2.0% | 7.6% | -3.3% | 0.8%
N=C1[C@@H](O)[C@]2(I)c3ccccc3N3C(=N)[C@H](O)[C@@H]4c5ccccc5N1[C@@H]4[C@@H]32 | -4.3%[9.22 µM] | x | x | x | x | x
CC(Oc1ccccc1)C(=O)N/N=C/c1ccccn1 (stereo not drawn) | 7.0% | 3.6% | -5.6% | 3.0% | 4.0% | -0.2%
COc1ccc(-c2nc(-c3cccc(C)c3)no2)cc1OC | 12.6µM* | 4.26µM* | u | u | 4.47µM* | 0.794µM*
CSc1nsc(SCC(=O)Nc2ccc(C(C)=O)cc2)n1 | 12.6µM* | 21.3µM* | 8.2µM* | u | 15.3% | 24.3%
O=C(/C=C/c1ccc2ccccc2n1)c1cc(Br)ccc1O | x | 8.49µM* | 11.6% | u | 5.6% | -0.2%
COC(=O)c1sc(NC(=S)NC(=O)c2ccccc2)nc1C | -4.3% | 4.78µM* | u | u | 2.51µM* | u
CCCCc1ccc(NC(=S)N2CCCC(C)C2)cc1 (stereo not drawn) | 13.9% | 13.5µM* | 10.6% | -7.9% | 16.4% | 8.2%
CC(Oc1ccc2c(-c3ccccc3)cc(=O)oc2c1)C(=O)O (stereo not drawn) | 10.8% | -16.7% | -3.4% | 0.9% | 11.6% | -1.1%
Cc1cc(NC(=O)c2noc3c2CCCCC3)nn1Cc1ccc(Cl)cc1 | -34.5% | 13.5µM* | 0.0% | 1.8% | -3.4% | -3.8%
COc1ccc(/C=C2\SC(=S)N(c3cccnc3)C2=O)cc1 | x | 6.2% | 3.9% | 6.8% | 3.0% | 3.0%
COc1cccc(-c2c(C(=O)N/N=C/c3ccoc3)nnn2-c2nonc2N)c1 | x | -0.6% | 3.2% | -4.2% | 0.7% | -3.5%
Cc1cccc(NC(=O)c2cc(NC(=O)c3ccco3)ccc2Cl)n1 | -16.2% | u | -10.9% | -7.3% | -4.7% | -1.4%

Compound activity as filed in PubChem.
